From the supplement of paper PMC10849652
About 8,800 targets were measured; listed, in parts, are those with a hit and a random draw of the rest. About 0.5% of all pairs of compound and target were hits.

What was measured:
Experiment in all cases: log2 fold change, soluble protein after heating vs DMSO (PISA); higher = thermal stabilisation; K562 lysate, 10 uM; active = over 0.2 and 3.5 SD of the protein, either way, in both replicates (recomputed)
nilotinib = compound: Cc1cn(-c2cc(NC(=O)c3ccc(C)c(Nc4nccc(-c5cccnc5)n4)c3)cc(C(F)(F)F)c2)cn1 [nilotinib]
How it was run: (§1)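 Soluble protein was defined as the supernatant remaining after 21,000xg for 90 min, following pooling of heated aliquots and adjustment to 0.5% NP-40 at 4°C. Before that, crude K562 extract at 1 mg/mL protein in PBS pH 7.4 with 1 mM MgCl2 was treated with 10 μM compound for 30 min and heated for 3 min across 48°C-58°C. Quantification used TMTpro 16plex LC-MS/MS with channel sums equalised, and values are log-two fold changes in thermal stability relative to solvent controls from duplicates.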

[1] = compound: Cc1nc(Nc2n[nH]c3c2CN(C(=O)N[C@H](CN(C)C)c2ccccc2)C3(C)C)c2sccc2n1
How it was run: as §1

dasatinib = compound: Cc1nc(Nc2ncc(C(=O)Nc3c(C)cccc3Cl)s2)cc(N2CCN(CCO)CC2)n1 [dasatinib]
How it was run: as §1

[2] = compound: Cc1ncc(-c2ccnc(Nc3ccc(S(C)(=O)=O)cc3)n2)n1C(C)C
How it was run: as §1

[3] = compound: Cn1cc(-c2ccc3c(c2)CCN3C(=O)Cc2cccc(C(F)(F)F)c2)c2c(N)ncnc21
How it was run: as §1

quisinostat = compound: Cn1cc(CNCC2CCN(c3ncc(C(=O)NO)cn3)CC2)c2ccccc21 [quisinostat]
How it was run: as §1

tipifarnib = compound: Cn1cncc1[C@@](N)(c1ccc(Cl)cc1)c1ccc2c(c1)c(-c1cccc(Cl)c1)cc(=O)n2C [tipifarnib]
How it was run: as §1

[4] = compound: NC(=O)Nc1cc(-c2cccc(F)c2)sc1C(=O)N[C@H]1CCCNC1
How it was run: as §1

[5] = compound: NC(=O)c1cnc(N[C@@H]2CCCC[C@@H]2N)nc1Nc1cccc(-n2nccn2)c1
How it was run: as §1

[6] = compound: NC1(c2ccc(-c3nc4ccn5c(=O)[nH]nc5c4cc3-c3ccccc3)cc2)CCC1
How it was run: as §1

Measured: log2 fold change

GFPT1 (UniProt Q06210)
inactive: nilotinib 0.003 | [1] -0.009 | dasatinib -0.013 | [2] 0.008 | [3] 0.002 | quisinostat -0.031 | tipifarnib -0.006 | [4] 0.027 | [5] -0.003 | [6] -0.025

EIF2B3 (UniProt Q9NR50)
UniProt Q9NR50, sequence (Q9NR50 whole entry, looked up): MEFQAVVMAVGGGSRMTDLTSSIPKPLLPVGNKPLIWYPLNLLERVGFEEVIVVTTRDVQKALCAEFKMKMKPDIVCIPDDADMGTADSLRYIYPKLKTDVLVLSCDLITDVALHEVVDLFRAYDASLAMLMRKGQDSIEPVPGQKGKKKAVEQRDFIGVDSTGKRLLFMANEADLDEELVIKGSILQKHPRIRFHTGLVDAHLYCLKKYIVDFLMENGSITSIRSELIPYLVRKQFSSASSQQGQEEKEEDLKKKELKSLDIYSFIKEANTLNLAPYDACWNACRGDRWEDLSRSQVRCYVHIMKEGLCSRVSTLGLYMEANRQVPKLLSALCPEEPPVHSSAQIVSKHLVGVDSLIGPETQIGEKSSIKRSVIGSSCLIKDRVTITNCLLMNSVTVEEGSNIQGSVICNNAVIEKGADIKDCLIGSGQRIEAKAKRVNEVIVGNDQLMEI
inactive: nilotinib 0.001 | [1] 0.001 | dasatinib -0.049 | [2] 0.009 | [3] -0.024 | quisinostat -0.036 | tipifarnib -0.013 | [4] 0.022 | [5] -0.008 | [6] -0.009

DYNC1I2 isoform 5 (UniProt Q13409)
UniProt Q13409, sequence (Q13409 whole entry, looked up): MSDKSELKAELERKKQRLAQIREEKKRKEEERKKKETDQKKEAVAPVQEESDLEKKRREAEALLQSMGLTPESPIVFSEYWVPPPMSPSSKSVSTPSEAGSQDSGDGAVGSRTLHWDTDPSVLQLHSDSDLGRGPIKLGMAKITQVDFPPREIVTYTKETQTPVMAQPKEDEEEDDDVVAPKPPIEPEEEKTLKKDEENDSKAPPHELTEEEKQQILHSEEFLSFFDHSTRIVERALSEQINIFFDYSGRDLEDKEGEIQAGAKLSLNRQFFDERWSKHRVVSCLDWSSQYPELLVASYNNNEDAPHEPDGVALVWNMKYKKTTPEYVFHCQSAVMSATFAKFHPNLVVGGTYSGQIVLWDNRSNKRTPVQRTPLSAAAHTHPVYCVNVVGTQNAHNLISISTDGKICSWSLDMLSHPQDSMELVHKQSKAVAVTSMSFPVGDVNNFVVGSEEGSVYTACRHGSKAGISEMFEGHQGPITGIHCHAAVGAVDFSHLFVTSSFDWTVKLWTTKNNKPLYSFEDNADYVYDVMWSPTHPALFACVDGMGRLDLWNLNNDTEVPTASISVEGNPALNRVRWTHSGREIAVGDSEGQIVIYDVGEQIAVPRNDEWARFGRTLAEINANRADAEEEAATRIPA
inactive: nilotinib 0.029 | [1] 0.016 | dasatinib 0.008 | [2] -0.003 | [3] 0.001 | quisinostat 0.023 | tipifarnib -0.011 | [4] -0.014 | [5] -0.008 | [6] -0.01

EIF3I (UniProt Q13347)
inactive: nilotinib 0.022 | [1] -0.004 | dasatinib -0.018 | [2] 0.013 | [3] 0.044 | quisinostat -0.009 | tipifarnib 0.018 | [4] 0.036 | [5] 0 | [6] -0.013

ENSA isoform 3 (UniProt O43768)
UniProt O43768, sequence (O43768 whole entry, looked up): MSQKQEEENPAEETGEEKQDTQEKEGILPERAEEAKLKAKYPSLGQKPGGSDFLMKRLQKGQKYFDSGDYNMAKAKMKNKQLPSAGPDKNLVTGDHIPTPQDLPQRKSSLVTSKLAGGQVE
inactive: nilotinib -0.022 | [1] -0.011 | dasatinib 0.07 | [2] 0.013 | [3] -0.002 | quisinostat 0.051 | tipifarnib -0.002 | [4] -0.025 | [5] -0.029 | [6] 0.021

GART (UniProt P22102)
inactive: nilotinib -0.006 | [1] -0.024 | dasatinib -0.022 | [2] -0.011 | [3] 0.01 | quisinostat 0.025 | tipifarnib 0.011 | [4] 0.015 | [5] 0.007 | [6] 0.006

EPRS (UniProt P07814)
inactive: nilotinib 0.005 | [1] -0.002 | dasatinib -0.039 | [2] -0.01 | [3] 0.039 | quisinostat 0 | tipifarnib 0.011 | [4] 0.039 | [5] 0.002 | [6] -0.026

FXR1 (UniProt P51114)
UniProt P51114, sequence (P51114 whole entry, looked up): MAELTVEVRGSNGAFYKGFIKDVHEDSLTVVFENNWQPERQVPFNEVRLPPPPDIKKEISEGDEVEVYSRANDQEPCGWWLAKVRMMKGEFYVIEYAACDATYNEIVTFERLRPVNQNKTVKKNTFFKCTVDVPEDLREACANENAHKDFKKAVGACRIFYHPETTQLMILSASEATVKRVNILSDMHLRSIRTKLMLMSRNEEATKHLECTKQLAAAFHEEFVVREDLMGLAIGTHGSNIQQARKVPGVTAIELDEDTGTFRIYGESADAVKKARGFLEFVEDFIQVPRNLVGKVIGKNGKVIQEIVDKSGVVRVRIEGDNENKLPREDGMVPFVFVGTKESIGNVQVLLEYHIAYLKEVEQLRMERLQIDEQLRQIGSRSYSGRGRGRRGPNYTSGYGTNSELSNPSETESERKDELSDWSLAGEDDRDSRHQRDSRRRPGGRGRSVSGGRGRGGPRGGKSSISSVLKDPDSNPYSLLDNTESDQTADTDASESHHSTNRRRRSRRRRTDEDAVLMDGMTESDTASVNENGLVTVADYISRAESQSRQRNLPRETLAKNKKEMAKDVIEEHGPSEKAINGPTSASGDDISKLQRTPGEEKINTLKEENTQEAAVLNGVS
inactive: nilotinib -0.139 | [1] 0.031 | dasatinib 0.028 | [2] -0.011 | [3] 0.018 | quisinostat -0.057 | tipifarnib -0.005 | [4] 0.024 | [5] -0.001 | [6] -0.047

FBLL1 (UniProt A6NHQ2)
inactive: nilotinib 0.006 | [1] -0.015 | dasatinib -0.048 | [2] -0.101 | [3] 0 | quisinostat -0.07 | tipifarnib -0.009 | [4] 0.026 | [5] -0.037 | [6] 0

FARSB (UniProt Q9NSD9)
inactive: nilotinib -0.019 | [1] -0.005 | dasatinib -0.019 | [2] 0.006 | [3] 0.032 | quisinostat -0.001 | tipifarnib 0.02 | [4] 0.027 | [5] 0.002 | [6] -0.014

EXOC4 (UniProt Q96A65)
inactive: nilotinib 0.015 | [1] -0.012 | dasatinib -0.083 | [2] 0.015 | [3] 0.072 | quisinostat -0.009 | tipifarnib -0.036 | [4] 0.053 | [5] 0.013 | [6] -0.068

FAM76B (UniProt Q5HYJ3)
inactive: nilotinib -0.044 | [1] 0.019 | dasatinib 0.093 | [2] -0.004 | [3] 0.005 | quisinostat -0.028 | tipifarnib -0.019 | [4] -0.032 | [5] -0.026 | [6] -0.07

DYRK1A (UniProt Q13627)
inactive: nilotinib -0.018 | [1] 0.062 | dasatinib -0.021 | [2] 0.031 | [3] 0.033 | quisinostat -0.026 | tipifarnib -0.06 | [4] 0.072 | [5] -0.01 | [6] -0.013

FADS3 (UniProt Q9Y5Q0)
inactive: nilotinib -0.091 | [1] 0.216 | dasatinib 0.102 | [2] 0.166 | [3] -0.061 | quisinostat -0.019 | tipifarnib -0.081 | [4] -0.008 | [5] -0.069 | [6] 0.07

GCDH (UniProt Q92947)
UniProt Q92947, sequence (Q92947 whole entry, looked up): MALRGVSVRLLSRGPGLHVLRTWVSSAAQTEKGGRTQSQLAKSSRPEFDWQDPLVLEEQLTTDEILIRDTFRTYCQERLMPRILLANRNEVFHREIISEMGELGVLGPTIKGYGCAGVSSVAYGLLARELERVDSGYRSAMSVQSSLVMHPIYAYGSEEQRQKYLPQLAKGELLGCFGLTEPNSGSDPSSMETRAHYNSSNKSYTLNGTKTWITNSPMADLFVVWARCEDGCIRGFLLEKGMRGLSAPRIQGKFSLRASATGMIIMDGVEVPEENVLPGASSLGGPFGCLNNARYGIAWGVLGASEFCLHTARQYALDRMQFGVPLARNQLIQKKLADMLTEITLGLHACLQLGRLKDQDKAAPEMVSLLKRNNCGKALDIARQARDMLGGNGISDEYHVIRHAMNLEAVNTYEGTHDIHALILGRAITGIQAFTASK
inactive: nilotinib -0.018 | [1] -0.129 | dasatinib 0.024 | [2] -0.033 | [3] -0.022 | quisinostat -0.05 | tipifarnib -0.018 | [4] -0.07 | [5] -0.021 | [6] -0.044

EP300 (UniProt Q09472)
inactive: nilotinib 0.036 | [1] 0.037 | dasatinib -0.028 | [2] 0.081 | [3] 0.007 | quisinostat 0.03 | tipifarnib -0.043 | [4] 0.036 | [5] 0.023 | [6] 0.046

ENO2 (UniProt P09104)
inactive: nilotinib 0.006 | [1] 0.017 | dasatinib 0.036 | [2] 0.025 | [3] 0 | quisinostat -0.03 | tipifarnib -0.021 | [4] 0.001 | [5] -0.043 | [6] 0.003

EIF2B4 (UniProt Q9UI10)
UniProt Q9UI10, sequence (Q9UI10 whole entry, looked up): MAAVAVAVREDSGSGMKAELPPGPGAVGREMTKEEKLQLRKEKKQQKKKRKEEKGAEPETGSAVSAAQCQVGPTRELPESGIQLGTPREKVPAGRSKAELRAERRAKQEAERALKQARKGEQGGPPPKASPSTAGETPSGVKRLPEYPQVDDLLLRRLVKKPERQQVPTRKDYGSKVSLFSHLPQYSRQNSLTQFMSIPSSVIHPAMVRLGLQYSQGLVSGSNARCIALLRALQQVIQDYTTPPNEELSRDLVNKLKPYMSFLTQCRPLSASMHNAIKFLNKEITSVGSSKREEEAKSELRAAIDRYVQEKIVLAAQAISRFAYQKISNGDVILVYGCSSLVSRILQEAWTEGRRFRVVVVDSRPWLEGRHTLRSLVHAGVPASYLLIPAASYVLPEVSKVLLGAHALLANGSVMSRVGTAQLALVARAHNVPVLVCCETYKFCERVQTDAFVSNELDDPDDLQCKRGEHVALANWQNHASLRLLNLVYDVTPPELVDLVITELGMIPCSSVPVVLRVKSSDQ
inactive: nilotinib 0.053 | [1] -0.005 | dasatinib 0.014 | [2] 0.033 | [3] -0.022 | quisinostat 0.02 | tipifarnib 0.016 | [4] 0.022 | [5] 0.039 | [6] -0.021

ESRRA (UniProt P11474)
inactive: nilotinib -0.121 | [1] 0.016 | dasatinib 0.061 | [2] 0.035 | [3] -0.096 | quisinostat -0.038 | tipifarnib 0.008 | [4] 0.158 | [5] -0.016 | [6] 0.016

EIF2B5 (UniProt Q13144)
UniProt Q13144, sequence (Q13144 whole entry, looked up): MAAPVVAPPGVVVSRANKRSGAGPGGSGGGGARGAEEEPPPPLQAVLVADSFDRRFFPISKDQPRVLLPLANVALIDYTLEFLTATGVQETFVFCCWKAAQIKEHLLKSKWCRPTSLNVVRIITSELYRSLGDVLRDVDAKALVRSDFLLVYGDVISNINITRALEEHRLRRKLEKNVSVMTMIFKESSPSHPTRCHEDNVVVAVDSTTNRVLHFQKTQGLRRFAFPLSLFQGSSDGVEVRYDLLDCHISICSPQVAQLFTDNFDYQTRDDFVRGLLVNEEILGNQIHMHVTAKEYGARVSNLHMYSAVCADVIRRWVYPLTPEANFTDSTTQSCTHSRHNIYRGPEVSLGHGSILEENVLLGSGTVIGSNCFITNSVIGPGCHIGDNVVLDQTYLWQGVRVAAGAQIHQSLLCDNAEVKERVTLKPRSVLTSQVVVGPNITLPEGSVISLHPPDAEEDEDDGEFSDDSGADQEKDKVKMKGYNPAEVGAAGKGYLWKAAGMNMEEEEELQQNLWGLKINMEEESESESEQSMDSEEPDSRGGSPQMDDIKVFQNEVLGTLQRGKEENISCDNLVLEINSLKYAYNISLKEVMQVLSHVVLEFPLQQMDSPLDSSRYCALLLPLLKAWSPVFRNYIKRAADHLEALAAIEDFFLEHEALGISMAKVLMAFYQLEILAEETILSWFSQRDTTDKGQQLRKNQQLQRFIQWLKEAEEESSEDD
inactive: nilotinib -0.004 | [1] 0.037 | dasatinib -0.015 | [2] 0.008 | [3] 0.01 | quisinostat -0.002 | tipifarnib -0.006 | [4] 0.038 | [5] -0.01 | [6] -0.011

ENGASE (UniProt Q8NFI3)
inactive: nilotinib 0.02 | [1] -0.083 | dasatinib 0.029 | [2] -0.034 | [3] 0.028 | quisinostat 0.009 | tipifarnib 0.043 | [4] -0.04 | [5] 0.011 | [6] -0.025

FTSJ1 (UniProt Q9UET6)
UniProt Q9UET6, sequence (Q9UET6 whole entry, looked up): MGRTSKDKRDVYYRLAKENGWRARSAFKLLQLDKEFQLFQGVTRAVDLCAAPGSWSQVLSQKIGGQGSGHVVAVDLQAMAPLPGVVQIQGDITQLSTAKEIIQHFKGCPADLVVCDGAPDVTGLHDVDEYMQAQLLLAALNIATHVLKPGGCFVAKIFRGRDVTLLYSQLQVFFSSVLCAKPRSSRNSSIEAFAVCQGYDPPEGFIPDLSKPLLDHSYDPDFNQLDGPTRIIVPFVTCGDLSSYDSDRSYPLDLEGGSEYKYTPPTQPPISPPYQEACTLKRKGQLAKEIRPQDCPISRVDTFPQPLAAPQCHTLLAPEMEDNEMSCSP
inactive: nilotinib -0.013 | [1] -0.039 | dasatinib -0.016 | [2] -0.007 | [3] -0.007 | quisinostat -0.032 | tipifarnib -0.054 | [4] 0.035 | [5] -0.001 | [6] 0.029

FARSA (UniProt Q9Y285)
inactive: nilotinib -0.006 | [1] 0.017 | dasatinib -0.03 | [2] -0.003 | [3] 0.001 | quisinostat -0.037 | tipifarnib 0.003 | [4] 0.009 | [5] -0.015 | [6] -0.056

GDPD1 (UniProt Q8N9F7)
inactive: nilotinib -0.047 | [1] 0.011 | dasatinib 0.026 | [2] 0.011 | [3] -0.05 | quisinostat -0.056 | tipifarnib 0.024 | [4] -0.02 | [5] 0.053 | [6] -0.017

EDC3 (UniProt Q96F86)
inactive: nilotinib 0.045 | [1] 0.016 | dasatinib -0.022 | [2] -0.031 | [3] 0.004 | quisinostat -0.006 | tipifarnib -0.069 | [4] -0.019 | [5] -0.014 | [6] 0.017

GATAD2A isoform 3 (UniProt Q86YP4)
inactive: nilotinib 0.041 | [1] 0.001 | dasatinib 0.006 | [2] -0.009 | [3] 0.001 | quisinostat -0.074 | tipifarnib -0.009 | [4] 0.032 | [5] 0.002 | [6] -0.024

EEF1AKNMT (UniProt Q8N6R0)
UniProt Q8N6R0, sequence (Q8N6R0 whole entry, looked up): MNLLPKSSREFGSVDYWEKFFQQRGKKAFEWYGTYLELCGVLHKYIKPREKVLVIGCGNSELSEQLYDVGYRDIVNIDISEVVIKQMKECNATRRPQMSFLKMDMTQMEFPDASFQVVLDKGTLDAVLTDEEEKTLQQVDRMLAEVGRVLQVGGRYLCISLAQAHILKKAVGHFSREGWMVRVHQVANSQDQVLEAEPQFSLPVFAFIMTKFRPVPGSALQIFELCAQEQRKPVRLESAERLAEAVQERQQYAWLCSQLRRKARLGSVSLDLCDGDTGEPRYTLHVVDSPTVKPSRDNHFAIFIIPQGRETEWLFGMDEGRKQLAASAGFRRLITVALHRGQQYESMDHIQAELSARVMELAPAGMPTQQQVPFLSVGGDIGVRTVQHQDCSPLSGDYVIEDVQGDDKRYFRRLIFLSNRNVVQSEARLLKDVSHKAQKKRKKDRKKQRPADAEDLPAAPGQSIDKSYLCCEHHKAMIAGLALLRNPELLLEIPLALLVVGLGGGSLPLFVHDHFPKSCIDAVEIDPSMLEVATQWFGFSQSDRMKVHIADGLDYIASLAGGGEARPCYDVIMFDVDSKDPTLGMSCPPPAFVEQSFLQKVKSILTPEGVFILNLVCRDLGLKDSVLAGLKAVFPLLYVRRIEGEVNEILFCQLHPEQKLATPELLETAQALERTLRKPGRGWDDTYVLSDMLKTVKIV
inactive: nilotinib 0.006 | [1] -0.008 | dasatinib -0.044 | [2] -0.011 | [3] 0.043 | quisinostat -0.093 | tipifarnib -0.003 | [4] 0.045 | [5] -0.013 | [6] 0.01

FANCI (UniProt Q9NVI1)
inactive: nilotinib -0.022 | [1] -0.011 | dasatinib -0.069 | [2] 0.028 | [3] 0.049 | quisinostat -0.065 | tipifarnib 0.01 | [4] 0.061 | [5] 0.027 | [6] -0.027

GABPB1 (UniProt Q06547)
UniProt Q06547, sequence (Q06547 whole entry, looked up): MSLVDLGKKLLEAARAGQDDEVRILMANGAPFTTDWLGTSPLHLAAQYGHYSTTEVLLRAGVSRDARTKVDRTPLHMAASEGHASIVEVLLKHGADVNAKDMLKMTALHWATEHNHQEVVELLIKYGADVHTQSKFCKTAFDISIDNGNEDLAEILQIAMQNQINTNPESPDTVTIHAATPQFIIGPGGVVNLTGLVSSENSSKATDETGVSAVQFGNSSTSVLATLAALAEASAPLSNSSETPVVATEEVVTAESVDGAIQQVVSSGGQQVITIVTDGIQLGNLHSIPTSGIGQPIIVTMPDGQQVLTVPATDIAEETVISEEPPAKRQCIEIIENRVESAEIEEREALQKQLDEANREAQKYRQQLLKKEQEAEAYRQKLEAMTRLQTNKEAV
inactive: nilotinib -0.008 | [1] 0.012 | dasatinib -0.051 | [2] -0.023 | [3] 0.05 | quisinostat -0.036 | tipifarnib 0.007 | [4] 0.031 | [5] 0.05 | [6] 0.033

EIF2D (UniProt P41214)
inactive: nilotinib -0.034 | [1] 0.028 | dasatinib -0.027 | [2] -0.009 | [3] 0.002 | quisinostat -0.064 | tipifarnib 0.024 | [4] 0.04 | [5] 0.008 | [6] -0.041
